The structures appear in SMILES notation. The whole screen tested about 69,000 compounds, of which about 950 (1.4%) showed an effect of 50% or more. This is one part of a sample in which strong results are shown more often than they occur.

The subject of the assay is Mycobacterium tuberculosis. Kind of assay: Cornell M. t heat shock assay. Also: in the data most compounds retested in dose-response had high values. The format is functional, organism-based. Also noted: dose or concentration left out as unconfirmed.
`Cc1cc(NC(=O)C(C)N2CCCN(c3nccs3)CC2)on1` (stereo not given): the “Percent Effect” value was 10.96%.

Turning to `CSCC(C)C(=O)NCc1c(C)nc2cc(=O)[nH]n2c1C` (stereo not given), the “Percent Effect” value is reported as 9.376%. Next, `O=C(O)CCC(=O)N1CCC(c2noc3cc(F)ccc23)CC1`: 69.92%; `CN(C)CCN1CCCC12CCCN(C(=O)c1cccnc1)C2.O=C(O)C(F)(F)F.O=C(O)C(F)(F)F` (stereo not given): -7.014%. Next, `Cc1nnc(N2CCOC(C)(C(=O)N(C)C)C2)c2ccccc12` (stereo not given): 0.5691%. Take `CNC(=O)CN1CCC2(CCCN(CC3CCOC3)C2)CC1.O=C(O)C(F)(F)F.O=C(O)C(F)(F)F` (stereo not given): the “Percent Effect” value is 3.829%. With `CCc1ncc(C(=O)N2CC[C@@H]3CC[C@H](C2)N3C)cn1`, the “Percent Effect” value was -16.81%.

In the case of `Cc1cc(=O)[nH]c(-n2nc(C)c(CCC(=O)NCc3ccco3)c2C)n1`, the “Percent Effect” value is recorded as 61.79%. On to `Cc1cc(NC(=O)NCCc2ccsc2)n(C)n1`, for which the “Percent Effect” value worked out at 63.69%. For `C[C@@H]1CN(CCc2ccccc2)C[C@]12CCN(CC(=O)N(C)C)C2=O.O=C(O)C(F)(F)F`, the “Percent Effect” value is given as 2.052%. To `O=C(N1CCCCC1)N1CCN(CC(O)c2ccccc2)CC1` (stereo not given) belongs -21.19%. Regarding `O=C(CCc1n[nH]c2c1CCCC2)N1C[C@@H]2CC[C@H](C1)N(CC1CC1)C2`, the “Percent Effect” value turned out to be 90.59%.

As for `O=C(O)C(F)(F)F.O=C([C@H]1C[C@H]2OCC[C@H]2N(C(=O)c2ccncc2)C1)N1CCCC1`, the “Percent Effect” value was found to be -34.63%. Next, `COCCN1CCC2(CC1)CC(NC(=O)CN(C)C)c1ccccc1O2.O=C(O)C(F)(F)F.O=C(O)C(F)(F)F` (stereo not given): -9.867%. `CNC(=O)c1cccc(C2CNCCN2C(=O)c2cccc(F)c2)c1.Cl` (stereo not given): the “Percent Effect” value is given as -24.93%. To `CCc1cccc2c(CC(=O)N(C)CCN(C)C)c(C)[nH]c12.O=C(O)CC(O)(CC(=O)O)C(=O)O` belongs 1.394%; to `C/N=C1/c2cc3cc(OC)ccc3n2CCN1Cc1ccccc1.Cl`, -17.35%; to `CC(C)N1CCc2nnc(COc3cncnc3)n2CC1.O=C(O)C(F)(F)F`, -11.8%.

Regarding `O=C(O)C(F)(F)F.O=C(O)C(F)(F)F.OCCN1CC2(CCN(CC3CC3)CC2)c2ccccc21`, the “Percent Effect” value was -22.04%. Next, `COc1cc(C(=O)NS(=O)(=O)c2cccc(C#N)c2)cc(Cl)c1OC`: -1.963%; `O=C(O)C(F)(F)F.O=C(O)C(F)(F)F.c1ccc(N2CC[C@H](OCC3CC3)[C@@H]2Cc2cccnc2)nc1`: 14.43%; `CC(=O)N1N=C(c2ccccc2)OC1C(=O)NCCc1cccc(Cl)c1` (stereo not given): -5.794%. `C=C(C)CSc1nnc(CCNC(=O)OC(C)(C)C)o1`: the “Percent Effect” value is 54.16%. Next, `O=C(NCc1ccccn1)c1cnc(C2CCCN2)cn1` (stereo not given): 52.39%. As for `COCCNC(=O)Cn1c(C)cc2nc(SC)n(CC(C)C)c(=O)c21`, the “Percent Effect” value was -7.488%. Take `Cc1cc(N(C)Cc2cc(C)on2)n2nc(C)c(C)c2n1`: the “Percent Effect” value turned out to be 82.43%. In the case of `CN(Cc1noc(C2CC2)n1)C1CCN(Cc2ccc(F)c(F)c2)C1` (stereo not given), the “Percent Effect” value is given as -5.311%. Next, `Cc1ccc(C(C)N(C)CCS(=O)(=O)CCC(N)=O)cc1` (stereo not given): 68.62%. To `Cc1noc(NCc2ccc(F)cc2)n1` belongs -14.89%; to `CC(C)c1noc(CS(=O)(=O)CC(=O)NCC(F)(F)F)n1`, 45.89%; to `COc1ccc(CN2CCc3nc(C4CCCCN4C)ncc3C2)cc1` (stereo not given), 25.26%. For the compound `CC(C)NC(=O)CC1COC2(CCN(Cc3ccccc3)CC2)C1.O=C(O)C(F)(F)F` (stereo not given), the “Percent Effect” value is given as -5.683%. Next, `Cc1cc(C)n(CC2CCCCN2CC(=O)Nc2nncs2)n1` (stereo not given): 69.77%; `CCCC(O)CN1CC(C)(C)CN(C(=O)CCc2ccccc2)CC1=O` (stereo not given): 10.24%; `CS(=O)(=O)N1C[C@H]2C[C@H](C(=O)N3CCOCC3)[C@@H](C1)O2`: 9.276%. To `CC(=O)N1C[C@@H]2CC[C@H](C1)N(S(=O)(=O)c1ccc(C#N)cc1Cl)C2` belongs 12.47%; to `Cc1ccnc(NCCSc2nccn2C)n1`, 9.062%; to `Cn1cc(C(=O)NCc2cn3c(n2)CN(C2CCOCC2)CC3)cn1.O=C(O)C(F)(F)F`, -17.41%.

Regarding `COc1ccc(C)cc1CN1CCCC1c1noc(C2CC2)n1` (stereo not given), the “Percent Effect” value is 82.36%. To `COC[C@H]1CCCN1c1nccc(-c2cnn(-c3ccccc3C)c2)n1` belongs 57.5%; to `Cc1nc(CN2C(=O)COC3(CCN(C)CC3)C2C)cs1.O=C(O)C(F)(F)F` (stereo not given), -6.14%. Regarding `Cc1csc(NC(=O)c2cnc(C3CCCN3)cn2)n1.Cl` (stereo not given), the “Percent Effect” value came out at 82.89%. Turning to `COC(=O)C(NC(=O)c1ccc(NC2CC2)nc1)c1ccccc1` (stereo not given), the “Percent Effect” value amounted to 51.61%. Next, `O=C(O)C(F)(F)F.O=C(c1cccc(F)c1)N1C[C@H]2CN(Cc3ccccn3)C[C@H]2C1`: -10.41%; `Cc1ccc(N2CC[C@H]3C[C@@H](C(=O)N4CCOCC4)O[C@H]3C2)nn1.O=C(O)C(F)(F)F`: 9.789%; `CC[C@@H]1N(Cc2ccncc2)CCC[C@]12CCC(=O)N2CCOC.O=C(O)C(F)(F)F.O=C(O)C(F)(F)F`: -19.31%. Next, `Cc1c[nH]c(C2CCCN(Cc3ccccc3C(=O)O)C2)n1.O=CO` (stereo not given): -20.14%. To `O=C(O)C(F)(F)F.O=C1Nc2ccccc2C12CCN(Cc1cccs1)CC2` belongs -5.404%.

In the case of `CCC(=O)N1CCC2(CC1)c1nc[nH]c1CCN2S(C)(=O)=O`, the “Percent Effect” value came to -7.001%. Take `CN(C)[C@@H]1CCN(C(=O)c2ccsc2)[C@H]1Cc1cnn(C)c1`: the “Percent Effect” value is listed as 4.524%. To `Cc1ccc(C(N)c2cccc(S(C)(=O)=O)c2)c(C)c1.Cl` (stereo not given) belongs 1.87%; to `CN(CCO)C[C@@H]1CN(C2CCN(c3ccccc3Cl)CC2)C[C@@H]1CO`, 81.68%. To `CCC1=N[C@@]2(CC[C@@H]3CN(Cc4ccc(F)cc4)C[C@@H]32)C(=O)N1C.O=C(O)C(F)(F)F` belongs 6.299%; to `COc1cc(CNC(c2ccccc2)c2nccn2C)cc(OC)c1` (stereo not given), 110.9%.

For the compound `COCCn1cc2c(n1)C(CNC(=O)c1cc(C)[nH]c1C)OCC2` (stereo not given), the “Percent Effect” value is reported as 38.13%. To `CCc1cn[nH]c1C1CCN(c2cc(C)c3cccc(OC)c3n2)CC1` belongs 85.21%; to `Oc1cc(-c2nccs2)nc(C2CCN(Cc3cccs3)CC2)n1`, 15.4%; to `O=C1CCNc2ccccc2CN1Cc1ccco1`, 41.47%. To `CN(C)c1nc2c(c(N3CCc4c(c(CO)nn4C)C3)n1)CCNC2` belongs -14.09%; to `COCCn1ccnc1C1CCCN(C(=O)CSCC2CC2)C1` (stereo not given), 75.33%; to `COCCN(Cc1ccccn1)Cc1sccc1C`, -13.89%. To `Cc1noc(C)c1CN1C(=O)[C@H]2CC[C@@H]1CN(C(=O)c1cscn1)C2` belongs 9.12%; to `O=C(CC1CC1)N[C@@H]1CN(Cc2ccoc2)C[C@@H]2CCCO[C@@H]21`, -3.487%. Consider `C[C@@H](N)C(=O)N1CC2(CCNCC2)c2cc(Cl)ccc21.Cl.Cl`, for which the “Percent Effect” value was -22.5%. For `CCCn1ncc(-c2ccnc(N[C@@H]3C[C@@H]4CC[C@H]3C4)n2)c1C`, the “Percent Effect” value is 50.09%. To `O=C(C1=CCCC1)N1CCC2(CC1)CC(Oc1cccnc1)CO2.O=C(O)C(F)(F)F` (stereo not given) belongs -14.4%. To `Cc1nc(CN2CCc3cc(C(=O)O)c(N(C)C)nc3CC2)cs1.O=C(O)C(F)(F)F.O=C(O)C(F)(F)F` belongs 3.488%; to `Br.Cc1cc(C)nc(NCCC(=O)NCCn2ccnc2C)n1`, -9.93%. Next, `Cc1cnn(CC2CN(c3ncnc4ccsc34)CCO2)c1` (stereo not given): 28.88%; `CNC(=O)C1CCN(Cc2nc(-c3ccc(SC)cc3)oc2C)C1` (stereo not given): 12.81%; `NC(=O)NC(=O)CCN1CCCN(c2nccs2)CC1`: 91.9%. As for `Cc1cc(C(=O)NCc2ccco2)nn1C`, the “Percent Effect” value is on record as 12.62%. To `CN1C(=O)[C@H](OC(N)=O)[C@@H](C(=O)Nc2ccccc2)C12CCNCC2` belongs 31.45%.

Consider `CN1CCC/C1=N\S(=O)(=O)c1ccc(NC(=O)c2ccc(Cl)cc2)cc1`, for which the “Percent Effect” value amounted to -4.489%. To `O=C(Nc1ccc(Cl)cn1)c1nn(C2CCS(=O)(=O)C2)c2c1CCCC2` (stereo not given) belongs 11.75%; to `Cn1cc(CN2C[C@H]3CCC[C@@]3(COc3ccccn3)C2)cn1.O=C(O)C(F)(F)F.O=C(O)C(F)(F)F`, -2.585%. `CCNC(=O)c1ccnc(N2CCCC(COc3ccccc3C)C2)c1` (stereo not given): the “Percent Effect” value was found to be -1.28%. To `Cc1cnn(C2CN(Cc3noc(C4CC4)n3)C2)c1` belongs 9.159%. For the compound `Cn1cc(C2COC3(CCN(C(=O)Cc4ccccc4)CC3)C2)cn1` (stereo not given), the “Percent Effect” value was determined as 32.13%. To `O=S(=O)(NCCCN1CCCC1)c1cc(F)cc(F)c1` belongs -10.46%. Next, `CN(C)CCNC(=O)c1ccc2ccc(N(C)CC3CC3)n2c1`: -34.83%. For `CC(NC(=O)Nc1nccs1)C(=O)NC1CCCC1` (stereo not given), the “Percent Effect” value is given as 1.171%. Next, `Cn1c(CCNc2nccnc2C#N)nc2cc(Cl)ccc21`: -3.646%; `COc1ccc(CN2CCC3(CC(=O)N(c4cncnc4)C3)C2)cc1.O=C(O)C(F)(F)F` (stereo not given): -12.31%. `CN(CCc1cccs1)C1CCCN(Cc2noc(C3CC3)n2)C1` (stereo not given): the “Percent Effect” value stood at 32.3%.

Consider `CNC(=O)[C@H]1C[C@@H]2CN(C(=O)Nc3ccccc3)C[C@H]1O2`, for which the “Percent Effect” value amounted to -29.03%. To `CC(C)(C)c1coc([C@@H]2COCCN2Cc2c[nH]c3ccccc23)n1` belongs 25.07%; to `O=C(O)C(F)(F)F.O=C([C@H]1C[C@H]2OCC[C@H]2N(CCc2ccccc2)C1)N1CCCO1`, -5.073%. For the compound `O=C(O)C(F)(F)F.O=C(O)C(F)(F)F.O=C1CC[C@H]2[C@H](CCN2Cc2ccccn2)N1CC1CCOCC1`, the “Percent Effect” value is -34.7%. Next, `CC(C)n1cnnc1CN(C)Cc1cnc(-c2ccccn2)nc1`: 32.7%; `CSCC(=O)Nc1ncn(Cc2cccc(Br)c2)n1`: -31.04%; `CC(C)C[C@H](N)COc1cccc(F)c1Oc1ccc(Cl)cc1`: 105.7%. Turning to `CCOCCNC1(c2ccc(Cl)cc2)CCOCC1`, the “Percent Effect” value was determined as 12.33%. To `CNc1cc(CCNC(=O)C2CCCC2)nc(-c2ccccn2)n1` belongs 89.44%; to `O=C(O)C(F)(F)F.O=C(O)c1c(-c2cccnc2)ncc2c1CCN(CC1CCOC1)C2` (stereo not given), -9.377%. To `Cc1ccc(CN2Cc3nnn(C)c3C(COCc3ccccn3)C2)s1.O=C(O)C(F)(F)F.O=C(O)C(F)(F)F` (stereo not given) belongs -10.17%; to `Cc1nnc(N2CCCC3(CN(Cc4cccnc4)CCO3)C2)o1.O=C(O)C(F)(F)F.O=C(O)C(F)(F)F.O=C(O)C(F)(F)F` (stereo not given), -2.58%; to `O=C(O)C(F)(F)F.O=C(O)C(F)(F)F.O=C1N(c2cncnc2)CCC12CCCN(Cc1cccnc1)C2` (stereo not given), -18.13%. To `CC(C)c1nc(CN2CCC(CO)CC2)cs1` belongs 17.89%; to `Cl.NC(CC1CCCCC1)c1ccccc1` (stereo not given), 1.9%.

Source of the values: ChEMBL document CHEMBL3988442, “University of Dundee, Small-Polar-MMV Screening Library” (2021).
